{
  "source": "the antibiotic and cytotoxicity screens of Wong et al. (2023)",
  "note": "Out of some 39,000 compounds screened, about 1,500 (3.8%) were called active. The full list was thinned out, with actives kept by preference.",
  "data": [
    {"test_system": "HSkMC (human skeletal muscle cells)", "assay": "cytotoxicity call (relative viability < 0.9)", "conditions": "10 µM", "values": [
      {"smiles": "CN1CCN(C(=O)C[C@@H]2CC[C@@H]3[C@H](COC[C@H](O)CN3Cc3ccc(Oc4ccccc4)cc3)O2)CC1", "cytotoxicity call": "inactive"},
      {"smiles": "C[C@@H]1CN([C@H](C)CO)C(=O)c2cc(NC(=O)Nc3ccc(C(F)(F)F)cc3)ccc2O[C@@H](C)CCCCO[C@H]1CN(C)S(=O)(=O)c1ccc(Cl)cc1", "cytotoxicity call": "inactive"},
      {"smiles": "C[C@@H]1CCCCO[C@H](CN(C)C(=O)Nc2ccc(F)cc2)[C@@H](C)CN([C@@H](C)CO)C(=O)c2cc(NC(=O)Nc3ccccc3)ccc2O1", "cytotoxicity call": "inactive"},
      {"smiles": "C[C@@H]1CN([C@@H](C)CO)S(=O)(=O)c2ccc(C#C[C@@H](C)O)cc2O[C@@H]1CN(C)C(=O)c1ccncc1", "cytotoxicity call": "inactive"},
      {"smiles": "O=C(C[C@@H]1C[C@@H]2c3cc(NS(=O)(=O)c4ccc(F)cc4)ccc3O[C@@H]2[C@@H](CO)O1)NC1CCCC1", "cytotoxicity call": "inactive"},
      {"smiles": "COc1ccc2c3c([nH]c2c1)[C@H](CO)N(C[C@]13CCN(CC1)CC1CCCC1)C(=O)Nc1cccc(c1)F", "cytotoxicity call": "inactive"},
      {"smiles": "Cc1noc(C)c1NC(=O)N(C)C[C@@H]1Oc2ccc(NC(=O)Nc3cccc4ccccc34)cc2C(=O)N([C@@H](C)CO)C[C@@H]1C", "cytotoxicity call": "inactive"},
      {"smiles": "C[C@@H]1CN([C@@H](C)CO)C(=O)c2cccc(NC(=O)Nc3ccc(F)cc3)c2O[C@H]1CN(C)CC1CCCCC1", "cytotoxicity call": "inactive"},
      {"smiles": "CC(=O)OCC(=O)NCCCOc1cccc(CN2CCCCC2)c1.Cl", "cytotoxicity call": "inactive"},
      {"smiles": "C[C@H]1CN([C@@H](C)CO)C(=O)c2cc(NC(=O)CCCN(C)C)ccc2O[C@H]1CN(C)C(=O)NC1CCCCC1", "cytotoxicity call": "inactive"},
      {"smiles": "COc1ccc(NC(=O)Nc2ccc3c(c2)C(=O)N([C@H](C)CO)C[C@H](C)[C@@H](CN(C)C(=O)Nc2c(C)noc2C)OCCCC[C@@H](C)O3)cc1", "cytotoxicity call": "inactive"},
      {"smiles": "Cc1noc(C)c1NC(=O)N(C)C[C@H]1Oc2c(NC(=O)c3cnccn3)cccc2C(=O)N([C@@H](C)CO)C[C@@H]1C", "cytotoxicity call": "inactive"},
      {"smiles": "O=C(CN1CCOCC1)N[C@@H]1CC[C@H](CCn2cc(C3CC3)nn2)O[C@H]1CO", "cytotoxicity call": "inactive"},
      {"smiles": "C[C@@H]1CN([C@H](C)CO)C(=O)c2cc(NS(=O)(=O)c3ccccc3)ccc2O[C@@H]1CN(C)S(C)(=O)=O", "cytotoxicity call": "inactive"},
      {"smiles": "NC(=O)NC(=O)C[n+]1ccc(/C=N/O)cc1", "cytotoxicity call": "inactive"},
      {"smiles": "O=C(CCCCCCC(=O)Nc1ccc([C@H]2O[C@@H](CSc3ccncc3)C[C@H](c3ccccc3)O2)cc1)NO", "cytotoxicity call": "inactive"},
      {"smiles": "CCC(=O)Nc1ccc2c(c1)OC[C@@H](C)N(C(=O)CN1CCOCC1)C[C@@H](C)[C@@H](OC)CN(C)C2=O", "cytotoxicity call": "inactive"},
      {"smiles": "O=C1O[C@@H](c2ccccc2)[C@@H](c2ccccc2)N2[C@@H](c3ccc(O)cc3)[C@]3(C(=O)Nc4ccc(C#CC5(O)CCCCCC5)cc43)[C@@H](C(=O)N3CCCCCCC3)[C@H]12", "cytotoxicity call": "inactive"},
      {"smiles": "C[C@@H]1CN([C@H](C)CO)C(=O)Cc2cc(NC(=O)Nc3ccccc3)ccc2O[C@H]1CN(C)Cc1ccc(Oc2ccccc2)cc1", "cytotoxicity call": "inactive"},
      {"smiles": "Cc1noc(C)c1S(=O)(=O)N(C)C[C@H]1Oc2ccc(NC(=O)C3CC3)cc2CC(=O)N([C@H](C)CO)C[C@H]1C", "cytotoxicity call": "inactive"},
      {"smiles": "Cc1cc(C)c(N(Cc2ccccc2)S(=O)(=O)c2ccc(OCCNC(=O)c3cc4ccccc4o3)cc2)c(C(=O)NO)c1", "cytotoxicity call": "active"},
      {"smiles": "C[C@H]1CN([C@@H](C)CO)C(=O)c2cccc(NC(=O)Nc3ccc(C(F)(F)F)cc3)c2O[C@@H]1CN(C)S(=O)(=O)c1ccc(F)cc1", "cytotoxicity call": "inactive"},
      {"smiles": "C[C@@H]1CN([C@@H](C)CO)C(=O)Cc2cc(NC(=O)Nc3ccc(C(F)(F)F)cc3)ccc2O[C@@H]1CN(C)S(=O)(=O)c1ccc(Cl)cc1", "cytotoxicity call": "active"},
      {"smiles": "C[C@H](CO)N1C[C@H](C)[C@@H](CN(C)C(=O)CCCN(C)C)OCCCC[C@H](C)Oc2ccc(NC(=O)Nc3ccc(C(F)(F)F)cc3)cc2C1=O", "cytotoxicity call": "inactive"},
      {"smiles": "C[C@@H]1CN([C@H](C)CO)C(=O)Cc2cc(NC(=O)Nc3ccc(C(F)(F)F)cc3)ccc2O[C@@H]1CN(C)Cc1ccc(Oc2ccccc2)cc1", "cytotoxicity call": "active"},
      {"smiles": "C[C@@H]1CN([C@@H](C)CO)C(=O)c2cc(NC(=O)Nc3ccc4c(c3)OCO4)ccc2O[C@@H]1CN(C)C(=O)Nc1cccc2ccccc12", "cytotoxicity call": "active"},
      {"smiles": "COCC#Cc1ccc2c(c1)O[C@H](CN(C)S(=O)(=O)c1ccc(F)cc1)[C@@H](C)CN([C@H](C)CO)S2(=O)=O", "cytotoxicity call": "inactive"},
      {"smiles": "C[C@H]1CCCCO[C@H](CN(C)C(=O)c2ccccc2)[C@@H](C)CN([C@@H](C)CO)C(=O)c2cc(NC(=O)c3ccccc3)ccc2O1", "cytotoxicity call": "inactive"},
      {"smiles": "C[C@@H]1CN([C@H](C)CO)C(=O)c2cccc(NC(=O)Nc3ccc(C(F)(F)F)cc3)c2O[C@@H]1CN(C)CC1CCCCC1", "cytotoxicity call": "active"},
      {"smiles": "CO[C@@H]1CN(C)C(=O)c2cc(NS(=O)(=O)CC(F)(F)F)ccc2OC[C@@H](C)N(C(=O)NC(C)C)C[C@@H]1C", "cytotoxicity call": "inactive"},
      {"smiles": "CN1CCN(C(=O)C[C@@H]2CC[C@@H]3[C@H](COC[C@@H](O)CN3Cc3ccc4c(c3)OCO4)O2)CC1", "cytotoxicity call": "inactive"},
      {"smiles": "C[C@H]1CN([C@@H](C)CO)C(=O)CCCn2nncc2CO[C@H]1CN(C)C(=O)CCCN(C)C", "cytotoxicity call": "inactive"},
      {"smiles": "C[C@@H]1CN([C@H](C)CO)S(=O)(=O)c2ccc(C#Cc3ccccc3)cc2O[C@@H]1CN(C)S(C)(=O)=O", "cytotoxicity call": "inactive"},
      {"smiles": "COc1ccc(NC(=O)N(C)C[C@H]2Oc3c(NC(=O)C4CCOCC4)cccc3C(=O)N([C@H](C)CO)C[C@H]2C)cc1", "cytotoxicity call": "inactive"}
    ]}
  ]
}
